# PubChem BioAssay (NCATS)
# Values joined by “and” are separate entries in the source; they are usually repeats but may differ in a detail not shown here. Equal entries are not always repeated. Inconclusive results are not listed. Where a call stands in place of a potency, no number is given. Active and inactive are the calls of the source. Unless noted, calls follow the shape of the full dose curve.
# How the values were obtained:
# [1] = Cell Viability - SK-N-SH (AID 435); settings: SK-N-SH neuroblastoma cell viability qHTS; also: potency is read from the fitted curve at half-maximal effect
# How it was run: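 Cells seeded at 1500 per well and incubated 5 hr at 37 °C. Compound added, then 40 hr at 37 °C. CellTiter-Glo added, 20 min at room temperature, luminescence read.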
# [2] = Cell Viability - N2a (AID 540; active = well fitted curve in the direction sought with a large enough effect; an effect the other way counts as inactive or inconclusive; also: nearly all actives have a fitted effect of over 45% in size); settings: N2a mouse neuroblastoma cell viability; activity change, negative = cytotoxicity: at 92.2 µM (top of the series)
# How it was run: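 CellTiter-Glo ATP luminescence, read 20 min after reagent at room temperature, reported viability following 40 h compound treatment at 37 °C. N2a mouse neuroblastoma cells seeded 1500/well; Hill equation gave AC50.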
# [3] = Cell Viability - NIH 3T3 (AID 541; active = well fitted curve in the direction sought with a large enough effect; an effect the other way counts as inactive or inconclusive;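 also: cells exposed to compound for 40 hours; nearly all actives have a fitted effect of over 25% in size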); settings: NIH 3T3 cell viability, qHTS; activity change, negative = cytotoxicity: at 92.2 µM (top of the series)
# How it was run: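 Intracellular ATP (CellTiter-Glo luminescence, 20 min at room temperature) measured after 40 hr compound exposure at 37 °C of 1000 NIH 3T3 mouse fibroblasts/well in complete medium; AC50 derived by Hill-equation modelling of qHTS concentration-response curves.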
# [4] = Cell Viability - H-4-II-E (AID 543; active = well fitted curve in the direction sought with a large enough effect; an effect the other way counts as inactive or inconclusive;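 also: cells exposed to compound for 40 hours; nearly all actives have a fitted effect of over 35% in size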); settings: H-4-II-E rat hepatoma viability; series mostly up to 92.2 µM
# How it was run: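 CellTiter-Glo luminescence (intracellular ATP) measured after 40 h compound exposure at 37 °C in H-4-II-E rat hepatoma cells seeded at 1500/well. Values are AC50s fitted with the standard Hill equation.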
# [5] = Cell Viability - SH-SY5Y (AID 544; active = well fitted curve in the direction sought with a large enough effect; an effect the other way counts as inactive or inconclusive;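 also: cells exposed to compound for 40 hours; nearly all actives have a fitted effect of over 55% in size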); settings: SH-SY5Y neuroblastoma cell viability; viability change, negative = cytotoxic: at 92.2 µM (top of the series)
# How it was run: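 Cytotoxicity measured via ATP-dependent luciferase luminescence (CellTiter-Glo) following 40 h, 37 °C exposure of 1500 SH-SY5Y cells per well. Concentration-response data were fitted with the standard Hill equation to give AC50.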
# [6] = Cellular Toxicity (caspase-3) Jurkat (AID 655; active = well fitted curve in the direction sought with a large enough effect; an effect the other way counts as inactive or inconclusive;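 also: cells exposed to compound for 16 h at 37 °C before reading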); settings: Jurkat caspase-3 activation, luminescence; caspase-3 activation: at 92.2 µM (top of the series), DMSO = 0%, tamoxifen = 100%
# How it was run: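 Caspase 3/7 activation is scored as increased luminescence in Jurkat cells cultured with compound for 16 hours in complete medium. AC50 values come from Hill fits of qHTS concentration-response data normalized to DMSO and 100 uM tamoxifen controls.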
# [7] = target: Bile acid receptor (Homo sapiens) (UniProt Q96RI1); assay: qHTS assay for small molecule antagonists of farnesoid X receptor signaling (AID 588526); settings: HEK293T FXR-UAS-bla, beta-lactamase ratio, antagonist mode; series mostly up to 76.7 µM
# Bile acid receptor (Homo sapiens), sequence (Q96RI1 whole entry, looked up): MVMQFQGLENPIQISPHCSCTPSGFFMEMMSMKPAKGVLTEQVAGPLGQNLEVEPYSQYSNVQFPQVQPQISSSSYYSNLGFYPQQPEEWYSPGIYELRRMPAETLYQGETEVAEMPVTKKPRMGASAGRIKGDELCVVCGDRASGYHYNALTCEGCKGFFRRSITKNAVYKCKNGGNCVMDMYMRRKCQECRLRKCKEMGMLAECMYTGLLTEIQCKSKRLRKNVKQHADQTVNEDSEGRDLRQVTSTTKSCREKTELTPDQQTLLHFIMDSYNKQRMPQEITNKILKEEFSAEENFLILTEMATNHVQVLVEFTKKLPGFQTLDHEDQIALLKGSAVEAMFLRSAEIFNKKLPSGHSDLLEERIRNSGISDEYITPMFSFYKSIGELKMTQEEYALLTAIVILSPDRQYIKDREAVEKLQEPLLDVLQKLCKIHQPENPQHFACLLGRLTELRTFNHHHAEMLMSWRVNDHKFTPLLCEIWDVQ
# How it was run: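 Antagonist mode: titrated compounds tested against chenodeoxycholic acid stimulation (normalized to 50 uM CDCA and DMSO) in GeneBLAzer HEK293T cells for 16 h. Beta-lactamase read by CCF4 fluorescence; IC50 from Hill fits.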
# [8] = target: Bile acid receptor (Homo sapiens) (UniProt Q96RI1); assay: qHTS assay for small molecule agonists of farnesoid X receptor signaling (AID 588527); settings: HEK293T FXR-UAS-bla, beta-lactamase ratio, 16 h; stronger effect = higher value
# How it was run: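 Quantitative HTS used FXR-UAS-bla HEK293T cells with 16 h compound incubation at 37 C. EC50 values came from concentration-response curves normalized to chenodeoxycholic acid.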
# [9] = target: Peroxisome proliferator-activated receptor delta (Homo sapiens) (UniProt Q03181); assay: qHTS assay for small molecule agonists of peroxisome proliferator-activated receptor delta signaling (AID 588534); settings: HEK293T PPARdelta-UAS-bla, beta-lactamase ratio, 18 h; series mostly up to 76.7 µM
# Peroxisome proliferator-activated receptor delta (Homo sapiens), sequence (Q03181 whole entry, looked up): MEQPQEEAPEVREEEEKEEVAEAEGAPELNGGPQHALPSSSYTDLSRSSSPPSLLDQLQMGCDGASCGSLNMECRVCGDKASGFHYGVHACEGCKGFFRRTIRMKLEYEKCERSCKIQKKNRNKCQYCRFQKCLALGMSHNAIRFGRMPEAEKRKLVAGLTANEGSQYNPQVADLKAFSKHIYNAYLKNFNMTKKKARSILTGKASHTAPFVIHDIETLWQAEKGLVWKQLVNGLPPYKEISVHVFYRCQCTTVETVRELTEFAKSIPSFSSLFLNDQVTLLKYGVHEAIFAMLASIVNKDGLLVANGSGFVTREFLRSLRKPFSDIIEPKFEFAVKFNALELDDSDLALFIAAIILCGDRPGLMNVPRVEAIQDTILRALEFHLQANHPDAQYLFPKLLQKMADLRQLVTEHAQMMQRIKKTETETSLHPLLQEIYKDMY
# How it was run: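 Agonist-mode beta-lactamase reporter readout (CCF4 dye, 2 h at RT) after 18 h at 37 °C exposure to a titration; Hill-equation fitting gave EC50 and maximal response.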
# [10] = qHTS assay for small molecule antagonists of peroxisome proliferator-activated receptor delta signaling (AID 588535); settings: HEK293T PPARd-UAS-bla, beta-lactamase FRET ratio, 18 h; 460 nm channel;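 also: cells co-treated with a PPAR-delta agonist as stimulator during compound exposure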
# How it was run: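 Fluorescence from CCF4-loaded GeneBLAzer PPAR-delta-UAS-bla HEK293T cells (2 hrs RT loading) quantified reporter inhibition after an 18 hr, 37 C compound exposure across a titration.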
# [11] = target: Peroxisome proliferator-activated receptor gamma (Homo sapiens) (UniProt P37231); assay: qHTS assay for small molecule antagonists of peroxisome proliferator-activated receptor gamma signaling (AID 588537; active = well fitted inhibition curve with a large enough effect in the signal ratio, with a control signal flat, not every such curve was filed as active; the % refers to the signal ratio;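 also: reporter cells co-stimulated with 50 nM rosiglitazone agonist during compound treatment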); settings: HEK293 PPARg-UAS-bla, beta-lactamase ratio, antagonist mode; series mostly up to 76.8 µM
# Peroxisome proliferator-activated receptor gamma (Homo sapiens), sequence (P37231 whole entry, looked up): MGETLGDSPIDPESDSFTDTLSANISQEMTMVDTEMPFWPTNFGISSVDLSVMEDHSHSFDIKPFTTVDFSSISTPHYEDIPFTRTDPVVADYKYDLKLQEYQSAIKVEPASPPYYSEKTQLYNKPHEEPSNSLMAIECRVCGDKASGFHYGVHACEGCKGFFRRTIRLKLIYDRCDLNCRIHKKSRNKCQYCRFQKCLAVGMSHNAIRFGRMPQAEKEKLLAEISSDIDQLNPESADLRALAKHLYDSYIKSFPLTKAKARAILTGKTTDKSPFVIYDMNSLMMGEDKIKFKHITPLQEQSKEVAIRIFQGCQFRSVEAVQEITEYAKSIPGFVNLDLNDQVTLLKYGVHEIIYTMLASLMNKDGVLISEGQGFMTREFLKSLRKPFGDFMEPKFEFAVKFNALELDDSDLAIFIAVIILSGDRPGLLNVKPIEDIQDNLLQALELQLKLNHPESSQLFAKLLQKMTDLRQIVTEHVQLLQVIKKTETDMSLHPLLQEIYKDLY
# How it was run: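 Fluorescence at 460 and 530 nm (405 nm excitation) reported beta-lactamase cleavage of CCF4 after 2 h room-temperature loading. HEK293 reporter cells in 1% charcoal/dextran-treated FBS had received compound and rosiglitazone for 16 h.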
# [12] = target: Vitamin D3 receptor (Homo sapiens) (UniProt P11473); assay: qHTS assay for small molecule antagonists of vitamin D receptor signaling (AID 588541); settings: HEK293T VDR-UAS-bla, beta-lactamase ratio, antagonist mode; series mostly up to 76.7 µM;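 also: receptor activated by calcitriol during compound treatment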
# Vitamin D3 receptor (Homo sapiens), sequence (P11473 whole entry, looked up): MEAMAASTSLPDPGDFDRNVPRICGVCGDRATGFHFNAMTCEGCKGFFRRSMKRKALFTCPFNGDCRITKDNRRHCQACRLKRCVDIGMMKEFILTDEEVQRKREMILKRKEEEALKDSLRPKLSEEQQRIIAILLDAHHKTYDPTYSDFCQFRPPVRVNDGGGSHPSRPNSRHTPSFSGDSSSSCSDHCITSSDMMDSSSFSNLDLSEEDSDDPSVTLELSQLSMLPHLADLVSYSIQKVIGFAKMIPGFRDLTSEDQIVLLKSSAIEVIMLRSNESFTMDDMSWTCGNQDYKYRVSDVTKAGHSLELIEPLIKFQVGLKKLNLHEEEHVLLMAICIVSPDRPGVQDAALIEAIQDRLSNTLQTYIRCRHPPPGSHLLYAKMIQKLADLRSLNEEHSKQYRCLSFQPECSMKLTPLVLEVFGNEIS
# How it was run: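 VDR-UAS-bla HEK293T cells in 2% charcoal-stripped FBS were stimulated with 1-alpha,25-dihydroxyvitamin D3 (3 nM final) plus compound for 16 h at 37 C. The beta-lactamase CCF4 readout was normalized to 50 nM agonist and DMSO, and Hill fits gave IC50.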
# [13] = target: Retinoic acid receptor RXR-alpha (Homo sapiens) (UniProt P19793); assay: qHTS assay for small molecule agonists of retinoid X receptor alpha signaling (AID 588544); settings: HEK293T RXRa-UAS-bla, beta-lactamase reporter, 18 h; series mostly up to 76.7 µM
# Retinoic acid receptor RXR-alpha (Homo sapiens), sequence (P19793 whole entry, looked up): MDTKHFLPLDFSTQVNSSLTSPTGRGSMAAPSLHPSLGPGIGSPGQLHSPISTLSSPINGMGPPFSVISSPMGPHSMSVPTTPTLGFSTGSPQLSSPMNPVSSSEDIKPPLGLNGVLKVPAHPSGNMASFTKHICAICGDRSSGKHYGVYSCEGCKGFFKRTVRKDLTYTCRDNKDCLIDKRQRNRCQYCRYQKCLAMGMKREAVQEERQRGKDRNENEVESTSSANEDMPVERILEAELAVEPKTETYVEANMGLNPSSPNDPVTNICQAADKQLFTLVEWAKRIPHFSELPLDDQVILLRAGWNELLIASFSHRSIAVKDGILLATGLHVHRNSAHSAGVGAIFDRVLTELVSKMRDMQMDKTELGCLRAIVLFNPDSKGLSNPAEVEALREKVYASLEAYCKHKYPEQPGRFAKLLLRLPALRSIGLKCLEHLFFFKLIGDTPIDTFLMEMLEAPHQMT
# [14] = qHTS assay for small molecule disruptors of the mitochondrial membrane potential - 1 hr assay (AID 651754); settings: series mostly up to 92.2 µM; also: nearly all actives have a fitted effect of over 35% in size; also: potency is read from the fitted curve at half-maximal effect
# How it was run: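 Mitochondrial potential in living HepG2 cells after 1 hr compound treatment at 37C was read with Mito-MPS dye added for a further 30 min. Red aggregate and green monomer fluorescence were measured; loss of potential leaves dye as cytoplasmic monomers.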
# [15] = target: Estrogen receptor (Homo sapiens) (UniProt P03372); assay: qHTS assay for small molecule antagonists of estrogen receptor alpha signaling (AID 588513; active = well fitted curve in the direction sought with a large enough effect in the signal ratio, with a control signal flat, not every such curve was filed as active; the % refers to the signal ratio); settings: ER-alpha-UAS-bla HEK293, beta-lactamase ratio, antagonist mode; series mostly up to 76.9 µM
# Estrogen receptor (Homo sapiens), sequence (P03372 whole entry, looked up): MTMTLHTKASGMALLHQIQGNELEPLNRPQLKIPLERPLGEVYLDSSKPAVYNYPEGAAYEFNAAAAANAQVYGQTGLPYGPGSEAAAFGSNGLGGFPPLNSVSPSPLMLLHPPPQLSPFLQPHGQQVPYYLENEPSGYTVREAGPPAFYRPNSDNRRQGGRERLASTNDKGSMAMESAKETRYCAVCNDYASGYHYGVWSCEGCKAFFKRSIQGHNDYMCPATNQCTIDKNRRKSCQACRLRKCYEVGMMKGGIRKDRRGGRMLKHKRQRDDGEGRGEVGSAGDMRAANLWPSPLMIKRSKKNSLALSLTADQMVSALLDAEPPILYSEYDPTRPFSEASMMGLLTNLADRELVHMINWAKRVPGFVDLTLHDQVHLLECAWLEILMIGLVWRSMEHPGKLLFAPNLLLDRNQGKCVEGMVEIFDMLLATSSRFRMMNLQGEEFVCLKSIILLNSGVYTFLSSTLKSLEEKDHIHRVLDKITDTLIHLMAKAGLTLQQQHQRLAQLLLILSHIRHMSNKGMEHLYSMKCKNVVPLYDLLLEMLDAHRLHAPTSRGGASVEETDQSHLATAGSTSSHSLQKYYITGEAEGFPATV
# How it was run: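 Cells were plated at 5000/well and incubated 4 h at 37 C. Compounds were added as 1:2 dilution series, duplicates. 17-beta-estradiol (0.5nM final) was added for 18 h before CCF4 detection.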
# [16] = target: Estrogen receptor (Homo sapiens) (UniProt P03372); assay: qHTS assay for small molecule agonists of estrogen receptor alpha signaling (AID 588514); settings: ER-alpha-UAS-bla HEK293, beta-lactamase ratio, 18 h; series mostly up to 76.8 µM; also: nearly all actives have a fitted effect of over 70% in size
# How it was run: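 EC50 and efficacy came from Hill fits of beta-lactamase reporter signal (CCF4 dye, 2 h at room temperature) scaled between DMSO and 20 nM 17-beta-estradiol. Agonist mode: HEK293 ER-alpha-UAS-bla cells in charcoal/dextran-stripped serum medium, 18 h compound exposure at 37 C.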
# [17] = target: Glucocorticoid receptor (Homo sapiens) (UniProt P04150); assay: qHTS assay for small molecule agonists of glucocorticoid receptor signaling (AID 588532; active = well fitted curve in the direction sought with a large enough effect in the signal ratio, with a control signal flat; the % refers to the signal ratio); settings: HeLa MMTV-bla, beta-lactamase ratio, agonist, 18 h; stronger effect = higher value; percent of dexamethasone control, DMSO zero
# Glucocorticoid receptor (Homo sapiens), sequence (P04150 whole entry, looked up): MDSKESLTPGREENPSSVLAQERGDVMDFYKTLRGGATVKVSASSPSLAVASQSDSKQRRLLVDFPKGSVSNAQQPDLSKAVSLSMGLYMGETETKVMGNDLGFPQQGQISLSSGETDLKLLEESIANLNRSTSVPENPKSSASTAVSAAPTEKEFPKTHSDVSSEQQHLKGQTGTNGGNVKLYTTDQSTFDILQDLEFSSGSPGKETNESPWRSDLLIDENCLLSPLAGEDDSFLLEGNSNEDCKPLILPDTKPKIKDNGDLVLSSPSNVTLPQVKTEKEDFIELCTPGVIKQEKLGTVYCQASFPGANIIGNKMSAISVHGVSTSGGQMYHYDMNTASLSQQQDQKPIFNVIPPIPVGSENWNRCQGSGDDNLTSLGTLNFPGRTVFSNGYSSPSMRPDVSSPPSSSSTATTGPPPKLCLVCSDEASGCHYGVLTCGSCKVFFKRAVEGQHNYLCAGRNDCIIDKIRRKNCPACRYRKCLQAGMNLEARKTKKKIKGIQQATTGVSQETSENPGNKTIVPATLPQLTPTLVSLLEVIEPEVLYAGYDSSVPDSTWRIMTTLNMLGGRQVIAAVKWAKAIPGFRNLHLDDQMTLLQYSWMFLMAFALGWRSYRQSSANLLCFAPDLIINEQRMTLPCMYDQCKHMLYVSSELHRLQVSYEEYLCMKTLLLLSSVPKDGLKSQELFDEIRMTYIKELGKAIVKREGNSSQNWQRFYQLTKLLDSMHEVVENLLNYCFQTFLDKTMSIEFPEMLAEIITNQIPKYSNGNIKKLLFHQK
# How it was run: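 Cells were plated and rested 3-5 h at 37 C, compounds were added in titration and incubated 18 h, then CCF4 substrate was loaded for 2 h at RT before reading blue/green fluorescence. EC50 came from Hill-equation fitting.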
# [18] = target: Glucocorticoid receptor (Homo sapiens) (UniProt P04150); assay: qHTS assay for small molecule antagonists of glucocorticoid receptor signaling (AID 588533; active = well fitted inhibition curve with a large enough effect in the signal ratio, with a control signal flat, not every such curve was filed as active; the % refers to the signal ratio); settings: HeLa MMTV-bla, GRE beta-lactamase ratio, antagonist mode, 18 h; series mostly up to 76.8 µM
# How it was run: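 Antagonist-mode qHTS: compound titrations added to GRE-bla HeLa cells, then dexamethasone 2 nM final; 18 h, 37 C. CCF4 FRET fluorescence normalized to dexamethasone and DMSO; IC50 from Hill fit.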
# [19] = qHTS assay for small molecule agonists of the antioxidant response element (ARE) signaling pathway (AID 651741; active = well fitted activation curve with a large enough effect in the signal ratio; the % refers to the signal ratio); settings: HepG2 ARE-bla reporter, beta-lactamase FRET ratio, 16 h; series mostly up to 96 µM
# How it was run: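 Stably integrated ARE-beta-lactamase reporter HepG2 cells; 16 h compound incubation, 37 C; LiveBLAzer FRET substrate 2 h at room temperature; fluorescence intensity.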
# [20] = Cell Viability - BJ (AID 421); settings: BJ fibroblast viability, qHTS;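 also: potency is read from the fitted curve at half-maximal effect; cells exposed to compound for 40 hours at 37 °C before readout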
# How it was run: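 Quantitative HTS: ATP depletion in BJ cells after 40 hr compound exposure in complete culture medium, detected with CellTiter-Glo; AC50 from standard Hill fits.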
Structure (SMILES),Potency [1],Potency [2],Potency [3],Potency [4],Potency [5],caspase-3 activation [6],outcome [7],activation [8],outcome [9],max response [10],Potency [11],outcome [12],outcome [13],Potency [14],Potency [15],Potency [16],activation [17],outcome [18],Potency [19],Potency [20]
Nc1cc(Cl)cc(Cl)c1,> 92 µM (inactive),inactive,inactive,inactive,inactive,-0.381% (inactive),inactive,-0.351% (inactive),inactive,-13.8%,inactive,inactive,inactive,inactive,–,–,–,–,–,–
Nc1ccc(-c2ccc(N)cc2)cc1,> 92 µM (inactive),inactive,inactive,–,inactive,0.684% (inactive),–,–,–,–,inactive,inactive,inactive,–,inactive,inactive,-6.73% (inactive),inactive,inactive,–
O=C(Cl)OCc1ccccc1,> 92 µM (inactive),inactive,–,inactive,inactive,0.751% (inactive),–,–,–,–,–,inactive,inactive,inactive,inactive,inactive,-1.41% (inactive),inactive,inactive,–
COC(=O)c1ccccc1N,> 92 µM (inactive),inactive,–,inactive,inactive,1.63% (inactive),–,–,inactive,-46.7%,inactive,inactive,inactive,–,–,–,-6.23% (inactive),inactive,–,–
O=C(Cl)c1ccccc1F,> 92 µM (inactive),inactive,inactive,inactive,–,2.05% (inactive),–,2.29% (inactive),inactive,-9.33%,inactive,inactive,inactive,–,inactive,–,–,–,–,–
N#CCCC#N,> 92 µM (inactive),inactive,inactive,inactive,inactive,-0.151% (inactive),–,-0.443% (inactive),inactive,18.6%,–,inactive,inactive,–,inactive,inactive,–,–,inactive,–
Oc1ccc(Cl)c(Cl)c1,> 92 µM (inactive),–,–,–,inactive,-1.55% (inactive),–,–,–,-12.5%,inactive,inactive,–,33.5 µM (active),inactive,–,–,–,–,> 92 µM (inactive)
Nc1cc(Cl)ccc1Cl,> 92 µM (inactive),inactive,inactive,inactive,inactive,0.909% (inactive),–,–,inactive,–,–,–,inactive,inactive,–,–,-3.66% (inactive),inactive,–,–
CCCCCOC(=O)c1ccccc1C(=O)OCCCCC,> 92 µM (inactive),–,inactive,inactive,inactive,–,–,–,–,–,inactive,inactive,inactive,inactive,inactive,inactive,5.29% (inactive) and -3.67% (inactive),inactive,inactive,–
